Laboratory results published in PubChem BioAssay (EPA / NIEHS).
Several values for one entry are separate records, joined by “and”; a condition that tells them apart may be missing. Equal values may be shown once. Where a structure was tested more than once in an assay, its records may differ in their call. Activity calls are given as the source filed them. Rule for the calls, unless noted: active = hit-call score of the fitted dose curve at least 0.9, where 1 is the maximum; inactive = score below 0.9.

Experiments:
[1] = CCTE_Deisenroth_H295R-HTRF_384WELL_ESTRADIOL: CCTE's H295R-HTRF Assay Evaluation of Estradiol Concentration, Deisenroth Lab (AID 2284361); conditions: actives raise or lower the signal
In short: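 H295R cells exposed 48 h to chemicals at 0.001 - 100 uM final (nine points, triplicate); estradiol in conditioned medium measured by HTRF immunoassay, fitted bidirectionally versus DMSO. Viability by CellTiter-Glo on same plates.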

[2] = CCTE_Deisenroth_H295R-HTRF_384WELL_TESTOSTERONE: CCTE's H295R-HTRF Assay Evaluation of Testosterone Concentration, Deisenroth Lab (AID 2284373); conditions: actives raise or lower the signal
In short: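 Secreted testosterone was quantified by HTRF immunoassay of medium from human adrenocortical H295R cells after 48 h chemical exposure at 0.001–100 uM final. Gain or loss was fitted against DMSO. ATP-based viability was read on matched wells, five experimental replicates.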

[3] = CCTE_Deisenroth_H295R-HTRF_384WELL_CTOX: Cytotoxicity Assessment in CCTE's H295R-HTRF Assay, Deisenroth Lab (AID 2284380; active = hit-call score of the fitted dose curve at least 0.9, where 1 is the maximum)
In short: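 H295R adrenocortical carcinoma cells plated 24 h, then exposed 48 h to nine-point series 0.001–100 uM final, triplicate, n=5. ATP measured by CellTiter-Glo 2.0 luminescence on same plates after medium collection; loss versus DMSO.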

[4] = CCTE_Padilla_ZF_Score.General: CCTE's 144 Hour Post-fertilization zebrafish Assay Score for General Malformation, Padilla Lab (AID 2284411)
In short: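 Wild-type zebrafish embryos were plated singly at 6-8 hpf in 10% Hanks' and exposed in sealed wells at 26C until rinsed on 5 dpf. At 6 dpf two blinded assessors scored mortality, hatching and malformations by stereomicroscopy; gain-of-signal versus DMSO.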

[5] = Tanguay_ZF_120hpf_MO24: Oregon State University Tanguay Lab 24 Hour Post-fertilization zebrafish Assay for Mortality (AID 2284389)
In short: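 Dechorionated wild-type zebrafish embryos, 1 per well, statically exposed from 6 hpf at 28C, 0.64% DMSO final. Mortality scored as binary present/absent at 24 hpf by brightfield microscopy, relative to DMSO.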

[6] = Tanguay_ZF_120hpf_DP24: Oregon State University Tanguay Lab 24 Hour Post-fertilization zebrafish Assay for Delayed Development (AID 2284390)
In short: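 Dechorionated 5D wild-type zebrafish embryos exposed statically from 6 hpf, one per well, 0.64% DMSO final, 28 C, sealed and dark. Developmental progression scored at 24 hpf by brightfield as binary present/absent; dead embryos excluded.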

[7] = Tanguay_ZF_120hpf_CRAN: Oregon State University Tanguay Lab 120 Hour Post-fertilization zebrafish Assay for Craniofacial Malformation (AID 2284397)
In short: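 Dechorionated Tropical 5D wild-type zebrafish embryos, one per well, were statically exposed from 6 to 120 hpf at 28C in 0.64% DMSO, with 5uM trimethyltin chloride as positive control. Craniofacial malformation was scored present/absent by brightfield microscopy, relative to DMSO.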

[8] = Tanguay_ZF_120hpf_AXIS: Oregon State University Tanguay Lab 120 Hour Post-fertilization zebrafish Assay for Axial Malformation (AID 2284398)
In short: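 Dechorionated 5D wild-type zebrafish embryos exposed statically, one per well, from 6 to 120 hpf at 28C, 0.64% DMSO. Axial malformation scored as present/absent by brightfield microscopy at 120 hpf; dead embryos not scored.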

[9] = Tanguay_ZF_120hpf_MORT: Oregon State University Tanguay Lab 120 Hour Post-fertilization zebrafish Assay for Mortality (AID 2284399)
In short: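 Dechorionated wild-type Tropical 5D zebrafish embryos, one per well from 6 hpf, static exposure to 120 hpf at 28C in sealed dark plates, 0.64% DMSO final. Mortality scored as binary by brightfield at 24 and 120 hpf.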

[10] = Tanguay_ZF_120hpf_EDEM: Oregon State University Tanguay Lab 120 Hour Post-fertilization zebrafish Assay for Edema Malformation (AID 2284400)
In short: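 Dechorionated Tropical 5D wild-type embryos, one per well, statically exposed from 6 to 120 hpf at 28C in 0.64% DMSO. Edema scored present/absent by brightfield microscopy at 120 hpf; dead embryos not scored; fit versus DMSO.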

[11] = Tanguay_ZF_120hpf_MUSC: Oregon State University Tanguay Lab 120 Hour Post-fertilization zebrafish Assay for Muscle Malformation (AID 2284401)
In short: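 Dechorionated Tropical 5D wild-type zebrafish embryos exposed statically from 6 to 120 hpf at 28C, one per well, in 0.64% DMSO. Muscle malformation scored present/absent by brightfield microscopy at 120 hpf, fitted against DMSO.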

[12] = Tanguay_ZF_120hpf_BRN: Oregon State University Tanguay Lab 120 Hour Post-fertilization zebrafish Assay for Brain Region Malformation (AID 2284402)
In short: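 Dechorionated wild-type Tropical 5D zebrafish embryos exposed statically from 6 to 120 hpf at 28C, one per well, 0.64% DMSO final. Brain malformation scored at 120 hpf by brightfield as present/absent; dead embryos not scored.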

[13] = Tanguay_ZF_120hpf_TCHR: Oregon State University Tanguay Lab 120 Hour Post-fertilization zebrafish Assay for Touch Responsive (AID 2284403)
In short: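 Dechorionated Tropical 5D wild-type zebrafish embryos, one per well from 6 hpf, were statically exposed to 120 hpf at 28 °C (0.64% DMSO). Touch response was scored present/absent at 120 hpf and not scored in dead larvae.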

[14] = Tanguay_ZF_120hpf_ANY: Oregon State University Tanguay Lab 120 Hour Post-fertilization zebrafish Assay for Any Mortality and Malformation (AID 2284404)
In short: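 Dechorionated Tropical 5D wild-type embryos, one per well from 6 hpf, static exposure in sealed, dark plates at 28C until 120 hpf, 0.64% DMSO final. Brightfield scoring of mortality and malformations as binary presence/absence, pooling 13 morphology endpoints.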

[15] = CCTE_Padilla_ZF_Score.Craniofacial: CCTE's 144 Hour Post-fertilization zebrafish Assay Score for Craniofacial Malformation, Padilla Lab (AID 2284405)
In short: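 Wild-type zebrafish embryos (with chorions), one per well in 10% Hanks', were dosed at 6–8 hpf in sealed plates and kept at 26C. They were rinsed at 5 dpf. At 6 dpf two blinded assessors scored craniofacial malformations by brightfield stereomicroscopy.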

[16] = CCTE_Padilla_ZF_Score.Edema: CCTE's 144 Hour Post-fertilization zebrafish Assay Score for Edema Malformation, Padilla Lab (AID 2284406)
In short: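 Wild-type zebrafish embryos, one per well in Hanks' solution, dosed at 6-8 hpf, sealed and reared at 26C on a 14:10 h cycle; rinsed on 5 dpf. At 6 dpf, blinded assessors scored edema by stereomicroscopy.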

[17] = CCTE_Padilla_ZF_Score.Spine: CCTE's 144 Hour Post-fertilization zebrafish Assay Score for Spine Malformation, Padilla Lab (AID 2284407)
In short: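 Wild-type zebrafish embryos, one per well in Hanks' solution, dosed at 6–8 hpf in sealed plates at 26C, 14:10 h light:dark; rinsed at 5 dpf. Two blinded assessors scored spinal defects by stereomicroscopy at 6 dpf; fitted versus DMSO.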

[18] = CCTE_Padilla_ZF_Score.Swim_bladder: CCTE's 144 Hour Post-fertilization zebrafish Assay Score for Swim Bladder Malformation, Padilla Lab (AID 2284408)
In short: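 Wild-type zebrafish embryos, one per well in 10% Hanks', dosed at 6–8 hpf, sealed, reared at 26C and rinsed at 5 dpf. Blinded assessors scored uninflated swim bladder by stereomicroscopy at 6 dpf, relative to DMSO.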

[19] = CCTE_Padilla_ZF_Score.Position: CCTE's 144 Hour Post-fertilization zebrafish Assay Score for Position, Padilla Lab (AID 2284409)
In short: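 Wild-type zebrafish embryos (with chorions) exposed singly from 6–8 hpf in sealed wells of Hanks' solution at 26C, rinsed at 5 dpf. At 6 dpf, blinded assessors scored abnormal water-column position by brightfield stereomicroscopy, relative to DMSO.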

[20] = CCTE_Padilla_ZF_Score.Living: CCTE's 144 Hour Post-fertilization zebrafish Assay Score for Viability, Padilla Lab (AID 2284410);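 note: larval death at 6 dpf judged by absent heartbeat or coagulation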
In short: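 Wild-type zebrafish embryos were exposed singly from 6–8 hpf in sealed wells of Hanks' solution at 26C, then rinsed at 5 dpf. At 6 dpf, blinded assessors scored mortality (no heartbeat or coagulation) by stereomicroscopy, fitted against DMSO.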

Measured: AC50

CCCN(CCOc1c(Cl)cc(Cl)cc1Cl)C(=O)n1ccnc1
active: [1] 0.00173 µM | [2] 0.322 µM
inactive: [3]

CNC(=O)CSP(=S)(OC)OC
inactive: [1] | [2] | [3]

CC(C)(C)C(O)C(Oc1ccc(Cl)cc1)n1cncn1 (centres undefined)
inactive: [1] | [2] | [3]

ClC1C(Cl)C(Cl)C(Cl)C(Cl)C1Cl (centres undefined)
active: [4] 8.89 µM

O=S(=O)(O)C(F)(F)C(F)(F)C(F)(F)C(F)(F)C(F)(F)C(F)(F)C(F)(F)C(F)(F)F
inactive: [5] | [6] | [8] | [9] | [11] | [12] | [13] | [17]
active: [7] 32.7 µM and 91 µM | [8] 37.8 µM | [9] 22.5 µM | [10] 32.7 µM and 35.6 µM | [12] 46 µM | [13] 51.8 µM | [14] 32.7 µM and 16.7 µM | [15] 8.88 µM and 9.43 µM | [16] 8.88 µM and 7.83 µM | [17] 26.6 µM | [18] 8.69 µM and 3.21 µM | [19] 8.18 µM and 3.91 µM | [20] 10.7 µM and 21.1 µM | [4] 8.72 µM and 4.84 µM

O=C(O)C(F)(F)C(F)(F)C(F)(F)C(F)(F)C(F)(F)C(F)(F)C(F)(F)F
not listed: [1] | [2] | [3]
inactive: all other assays above
